# Laboratory results: PubChem BioAssay (Tox21)
# Values without a mark were called inactive. Records with an inconclusive call do not appear. Where a call stands in place of a potency, no number is given. The source made the active and inactive calls. Unless noted, calls follow the shape of the dose curve; as a rule, active = well fitted curve in the direction sought with a large enough effect in the repeat runs; inconclusive = weak or mixed curves; inactive = no such curve, though single readings can be large; an effect the other way counts as inactive or inconclusive.
# Columns and labels:
# [1] = qHTS assay for small molecule agonists of the p53 signaling pathway (AID 651631; calls by dose curve; also: nearly all actives have a fitted effect of over 15% in size)
# How it was run: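 p53RE-bla HCT-116 cells; compounds 16 h, 37 °C; LiveBLAzer B/G FRET substrate 2 h RT; fluorescence intensity read-out, qHTS format.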
# [2] = qHTS assay for small molecules that induce genotoxicity in human embryonic kidney cells expressing luciferase-tagged ATAD5 (AID 651632); also: nearly all actives have a fitted effect of over 15% in size
# How it was run: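 A rise in luciferase signal from ATAD5-tagged HEK293T cells marks genetic stress. Cells were exposed to compounds for 16 hr at 37C, 5% CO2, then luciferase was quantified after a 30 min room-temperature incubation with Amplite.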
# [3] = qHTS assay for small molecule agonists of the p53 signaling pathway - cell viability (AID 651633; calls by dose curve;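 also: p53RE-bla HCT reporter cells with a stable beta-lactamase p53 reporter; series mostly up to about 83 µM; nearly all actives have a fitted effect of over 30% in size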)
# How it was run: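 p53RE-bla cells, seeded at 4,000 per well and rested 5 h at 37 C/5% CO2, received compounds in DMSO for 16 h at 37 C. CellTiter-Glo was then added, and luminescence was read after 30 min at room temperature to gauge cytotoxicity.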
# [4] = qHTS assay for small molecules that induce genotoxicity in human embryonic kidney cells expressing luciferase-tagged ATAD5 - cell viability (AID 651634; calls by dose curve; also: nearly all actives have a fitted effect of over 25% in size)
# How it was run: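 Cytotoxicity counter-readout: after 15.5 hr compound treatment at 37C, live-cell protease activity in ATAD5-luciferase HEK293T cells measured by CellTiter-Fluor fluorescence, 30 min development at 37C.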
# [5] = qHTS assay for small molecule disruptors of the mitochondrial membrane potential - cell viability (AID 720634; calls by dose curve;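 also: human HepG2 liver cancer cells; series mostly up to about 83 µM; nearly all actives have a fitted effect of over 20% in size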)
# How it was run: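 Cytotoxicity was quantified from ATP content by CellTiter-Glo luminescence in the same wells as the MMP dye read-out. HepG2 (2,000 cells/well) were plated overnight and exposed to compounds for 1 hr at 37 C.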
# [6] = qHTS assay for small molecule disruptors of the mitochondrial membrane potential (AID 720635); also: potency is read from the fitted curve at half-maximal effect
# How it was run: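 HepG2 cells (2,000/well) attached overnight at 37C, then took compound for 1 hr at 37C, 5% CO2. Mito-MPS dye was added for 30 min; fluorescence was read at 490/535 nm (monomers) and 540/590 nm (aggregates).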
# [7] = qHTS assay to test for compound auto fluorescence at 590 nm (red) in HepG2 cells (AID 720674)
# How it was run: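 Compound auto-fluorescence is scored relative to Rose Bengal sodium, measured at 540/590 nm in live HepG2 cultures after 1 hr compound contact (37 C, 5% CO2).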
# [8] = qHTS assay to test for compound auto fluorescence at 460 nm (blue) in HEK293 cells (AID 720678)
# How it was run: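 Triamterene serves as the blue fluorophore standard. Compound signal at 405/460 nm is read in HEK293 wells (2,000 cells, 10% dialyzed FBS) after overnight treatment at 37C.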
# [9] = qHTS assay to test for compound auto fluorescence at 590 nm (red) in HEK293 cells (AID 720679)
# How it was run: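 We plated HEK293 cells in 10% dialyzed FBS medium, let them adhere for 4-5 hr, then added 23 nL compound. Overnight at 37C and 5% CO2 preceded fluorescence measurement at 540/590nm.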
# [10] = qHTS assay to test for compound auto fluorescence at 535 nm (green) in HEK293 cells (AID 720680)
# [11] = qHTS assay to test for compound auto fluorescence at 460 nm (blue) in HEK293 cell free culture (AID 720681)
# How it was run: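 Test compounds were pinned into cell-free culture medium (DMEM with 10% FBS) and fluorescence was read directly at Ex/Em 405/460 nm. Signals were expressed as fluorescence equivalents of triamterene, with DMSO vehicle as control.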
# [12] = qHTS assay to test for compound auto fluorescence at 535 nm (green) in HEK293 cell free culture (AID 720682)
# How it was run: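 Cell-free medium (DMEM, 10% FBS) receives compound or DMSO by pintool. Plate read directly at Ex 485/Em 535 nm. Signal converted to fluorescein equivalency.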
# [13] = qHTS assay to test for compound auto fluorescence at 590 nm (red) in HepG2 cell free culture (AID 720684)
# How it was run: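 Ex 540 / Em 590 nm read of compound in cell-free MEM (10% FBS). Rose Bengal sodium reference.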
# [14] = qHTS assay to test for compound auto fluorescence at 460 nm (blue) in HepG2 cell free culture (AID 720685)
# How it was run: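 Cell-free plates of MEM plus 10% FBS received 23 nL compound or DMSO vehicle; blue-channel (405/460 nm) intensity scored against triamterene as reference fluorophore.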
# [15] = qHTS assay to test for compound auto fluorescence at 460 nm (blue) in HepG2 cells (AID 720687)
# How it was run: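 Cells (2,000/well in MEM with 10% FBS) attached overnight at 37 C, then were exposed to compound or DMSO for 1 hr at 37 C, 5% CO2. Fluorescence read at Ex/Em 405/460 nm, expressed as triamterene-equivalent signal.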
# [16] = target: Glucocorticoid receptor (Homo sapiens) (UniProt P04150); experiment: qHTS assay to identify small molecule agonists of the glucocorticoid receptor (GR) signaling pathway (AID 720691; active = well fitted activation curve with a large enough effect in the signal ratio in the repeat runs, not every such curve was filed as active; the % refers to the signal ratio)
# Sequence of Glucocorticoid receptor (Homo sapiens) (P04150 whole entry, looked up): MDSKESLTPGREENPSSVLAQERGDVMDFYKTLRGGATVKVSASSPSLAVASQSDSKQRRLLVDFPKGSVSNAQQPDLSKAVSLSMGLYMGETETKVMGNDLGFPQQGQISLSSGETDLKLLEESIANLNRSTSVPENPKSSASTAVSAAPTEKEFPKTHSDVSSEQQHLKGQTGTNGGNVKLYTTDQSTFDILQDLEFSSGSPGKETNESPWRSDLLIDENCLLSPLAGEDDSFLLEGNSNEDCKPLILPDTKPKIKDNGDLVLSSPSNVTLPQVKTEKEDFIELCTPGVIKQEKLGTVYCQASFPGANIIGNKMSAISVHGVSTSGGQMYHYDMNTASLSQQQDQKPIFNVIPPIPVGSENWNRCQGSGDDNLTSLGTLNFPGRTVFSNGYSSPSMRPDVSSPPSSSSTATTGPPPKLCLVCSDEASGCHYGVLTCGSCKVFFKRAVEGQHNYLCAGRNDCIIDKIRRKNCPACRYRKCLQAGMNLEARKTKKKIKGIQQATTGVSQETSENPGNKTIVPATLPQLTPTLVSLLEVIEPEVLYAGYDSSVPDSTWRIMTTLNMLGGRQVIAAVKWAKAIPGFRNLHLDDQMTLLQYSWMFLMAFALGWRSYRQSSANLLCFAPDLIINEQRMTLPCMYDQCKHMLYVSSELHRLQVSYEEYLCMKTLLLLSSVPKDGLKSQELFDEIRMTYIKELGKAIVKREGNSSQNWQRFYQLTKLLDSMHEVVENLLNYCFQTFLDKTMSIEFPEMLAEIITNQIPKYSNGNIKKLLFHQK
# How it was run: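 Agonist-mode qHTS in HeLa cells stably expressing a glucocorticoid-response-element beta-lactamase reporter. Fluorescence intensity read with FRET substrate (2 h, room temperature) after 18 h compound treatment at 37 C.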
# [17] = target: Glucocorticoid receptor (Homo sapiens) (UniProt P04150); experiment: qHTS assay to identify small molecule antagonists of the glucocorticoid receptor (GR) signaling pathway (AID 720692; active = well fitted inhibition curve with a large enough effect in the signal ratio in the repeat runs, not every such curve was filed as active; the % refers to the signal ratio)
# How it was run: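 Inhibition of dexamethasone-driven (5 nM final) beta-lactamase expression was measured in GRE-reporter HeLa cells over 18 h at 37C. Fluorescence was read after 2 h with the B/G FRET substrate at room temperature.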
# [18] = qHTS assay to test for compound auto fluorescence at 535 nm (green) in HepG2 cells (AID 720675)
# [19] = qHTS assay to test for compound auto fluorescence at 590 nm (red) in HEK293 cell free culture (AID 720683)
# How it was run: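 Tox21 10K library compounds were pinned into cell-free DMEM with 10% FBS and fluorescence was read at excitation 540 nm. Activity is expressed as Rose Bengal sodium equivalency.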
# [20] = qHTS assay to test for compound auto fluorescence at 535 nm (green) in HepG2 cell free culture (AID 720686)
smiles,measurement,setting,value
CCC(C)(CCCC(C)C)OC(C)=O (stereo not given),Potency,[1],inactive
same,Potency,[2],inactive
same,Potency,[3],inactive
same,Potency,[4],inactive
same,outcome,[5],inactive
same,Potency,[6],inactive
same,outcome,[7],inactive
same,outcome,[8],inactive
same,outcome,[9],inactive
same,outcome,[10],inactive
same,outcome,[11],inactive
same,outcome,[12],inactive
same,outcome,[13],inactive
same,outcome,[14],inactive
same,outcome,[15],inactive
same,Potency,[16],inactive
same,Potency,[17],inactive
c1ccc(Cc2ccccc2)cc1,Potency,[1],inactive
same,Potency,[2],inactive
same,Potency,[3],inactive
same,Potency,[4],inactive
same,outcome,[5],inactive
same,outcome,[7],inactive
same,outcome,[18],inactive
same,outcome,[8],inactive
same,outcome,[9],inactive
same,outcome,[10],inactive
same,outcome,[11],inactive
same,outcome,[12],inactive
same,outcome,[19],inactive
same,outcome,[13],inactive
same,outcome,[14],inactive
same,outcome,[20],inactive
same,outcome,[15],inactive
same,Potency,[16],inactive
same,Potency,[17],inactive
c1ccc2sc(SN3CCOCC3)nc2c1,Potency,[1],inactive
same,Potency,[2],inactive
same,Potency,[3],inactive
same,Potency,[4],inactive
same,outcome,[5],inactive
same,outcome,[7],inactive
same,outcome,[18],inactive
same,outcome,[8],inactive
same,outcome,[9],inactive
same,outcome,[10],inactive
same,outcome,[11],inactive
same,outcome,[12],inactive
same,outcome,[19],inactive
same,outcome,[13],inactive
same,outcome,[14],inactive
same,outcome,[15],inactive
same,Potency,[16],inactive
same,Potency,[17],inactive
COc1cc2c(cc1OC)-c1cc3ccc(OC)c(OC)c3c[n+]1CC2,Potency,[1],inactive
same,Potency,[2],inactive
same,Potency,[3],inactive
same,Potency,[4],inactive
same,outcome,[5],inactive
same,Potency,[6],17.4 µM (active)
same,outcome,[18],inactive
same,outcome,[8],inactive
same,outcome,[9],inactive
same,outcome,[10],inactive
same,outcome,[11],inactive
same,outcome,[12],inactive
same,outcome,[19],inactive
same,outcome,[13],inactive
same,outcome,[14],inactive
same,outcome,[20],inactive
same,outcome,[15],inactive
same,Potency,[17],inactive
CCCn1cc[n+](C)c1C,Potency,[1],inactive
same,Potency,[2],inactive
same,Potency,[3],inactive
same,Potency,[4],inactive
same,outcome,[5],inactive
same,outcome,[7],inactive
same,outcome,[18],inactive
same,outcome,[8],inactive
same,outcome,[9],inactive
same,outcome,[10],inactive
same,outcome,[11],inactive
same,outcome,[12],inactive
same,outcome,[19],inactive
same,outcome,[13],inactive
same,outcome,[14],inactive
same,outcome,[20],inactive
same,outcome,[15],inactive
CN(C)CCCN(C)CCCN(C)C,Potency,[1],inactive
same,Potency,[2],inactive
same,Potency,[3],inactive
same,Potency,[4],inactive
same,outcome,[5],inactive
same,outcome,[7],inactive
same,outcome,[18],inactive
same,outcome,[8],inactive
same,outcome,[9],inactive
same,outcome,[10],inactive
same,outcome,[11],inactive
same,outcome,[12],inactive
same,outcome,[19],inactive
same,outcome,[13],inactive
same,outcome,[14],inactive
same,outcome,[20],inactive
same,Potency,[16],inactive
same,Potency,[17],inactive
C[C@@H]1CCC[C@H](C)N1,Potency,[1],inactive
same,Potency,[2],inactive
same,Potency,[3],inactive
same,Potency,[4],inactive
same,outcome,[5],inactive
same,Potency,[6],inactive
same,"fluorescence, relative to Rose Bengal",[7],0.289% [at 18.6 µM]
same,"fluorescence, % of fluorescein control",[18],0.0643% [at 18.6 µM]
same,"fluorescence, % of fluorescent control",[9],0.0043% [at 18.6 µM]
same,"fluorescence, % of fluorescein",[10],-0.0078% [at 18.6 µM]
same,"fluorescence, % of fluorescent control",[11],-0.0158% [at 18.6 µM]
same,activity change,[12],0.0087% [at 18.6 µM]
same,"fluorescence, % of Rose Bengal",[13],0.0262% [at 18.6 µM]
same,"fluorescence, % of fluorescent control",[14],-0.0314% [at 18.6 µM]
same,"fluorescence, % of fluorescein control",[20],-0.001% [at 18.6 µM]
same,"fluorescence, % of fluorescent control",[15],0.0179% [at 18.6 µM]
same,Potency,[16],inactive
same,Potency,[17],inactive
